Assay results reported in publication PMC4336329 (PLoS ONE, 2015).
Screen size: about 310,000 compounds; about 14,000 (4.5%) showed an effect of 50% or more. The effect is printed as a negative number. Shown is part of a subset that was picked to be rich in strong results.

Target: human ether-à-go-go-related gene (hERG) potassium channel (human, UniProt Q12809)
Test: primary screen, population patch clamp on CHO cells stably expressing hERG; higher = less effect of the substance
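Note: peak tail current of the secondary pulse compared with the same well before compound.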

human ether-à-go-go-related gene (hERG) potassium channel, sequence (Q12809 whole entry, looked up): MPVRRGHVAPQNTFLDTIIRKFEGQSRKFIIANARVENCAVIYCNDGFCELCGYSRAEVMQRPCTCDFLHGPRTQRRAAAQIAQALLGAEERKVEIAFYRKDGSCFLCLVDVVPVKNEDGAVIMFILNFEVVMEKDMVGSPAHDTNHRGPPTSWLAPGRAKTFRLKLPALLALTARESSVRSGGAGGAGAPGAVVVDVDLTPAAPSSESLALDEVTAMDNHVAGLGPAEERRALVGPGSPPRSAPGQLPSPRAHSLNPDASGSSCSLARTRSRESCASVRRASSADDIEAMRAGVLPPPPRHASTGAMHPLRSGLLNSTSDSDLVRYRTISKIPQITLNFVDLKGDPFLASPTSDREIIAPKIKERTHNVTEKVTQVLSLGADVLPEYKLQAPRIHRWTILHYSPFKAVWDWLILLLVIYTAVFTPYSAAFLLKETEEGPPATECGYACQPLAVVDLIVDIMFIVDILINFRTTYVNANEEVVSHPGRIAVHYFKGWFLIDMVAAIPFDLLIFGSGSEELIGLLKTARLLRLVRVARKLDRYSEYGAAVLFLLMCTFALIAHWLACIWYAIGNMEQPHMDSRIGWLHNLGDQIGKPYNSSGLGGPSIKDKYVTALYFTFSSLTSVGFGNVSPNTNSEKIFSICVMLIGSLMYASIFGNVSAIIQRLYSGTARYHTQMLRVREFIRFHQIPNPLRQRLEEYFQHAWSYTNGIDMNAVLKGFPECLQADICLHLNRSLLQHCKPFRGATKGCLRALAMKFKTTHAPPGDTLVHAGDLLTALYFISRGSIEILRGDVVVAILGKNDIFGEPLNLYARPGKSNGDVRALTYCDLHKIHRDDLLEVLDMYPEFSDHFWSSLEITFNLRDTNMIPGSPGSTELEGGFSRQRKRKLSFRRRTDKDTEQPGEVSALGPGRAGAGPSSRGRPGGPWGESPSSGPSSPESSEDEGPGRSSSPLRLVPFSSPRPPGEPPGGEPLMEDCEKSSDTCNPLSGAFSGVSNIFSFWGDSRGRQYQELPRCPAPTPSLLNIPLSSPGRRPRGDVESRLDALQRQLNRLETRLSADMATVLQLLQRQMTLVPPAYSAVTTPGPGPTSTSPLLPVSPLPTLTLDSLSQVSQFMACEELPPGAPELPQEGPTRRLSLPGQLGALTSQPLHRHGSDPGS

SMILES | hERG current change (%, negative = inhibition) at 10uM
NC(=O)c1ccccc1NC(=O)NC1CCCCC1 | -6.68%
CCCc1cc(NCCCO)n2c(nc3ccccc32)c1C#N | -16.6%
C=CCN1C(=O)C(Cc2ccc(F)cc2)S/C1=N/N=C/c1cccs1 (stereo not drawn) | -9.46%
C=CCn1c(NC(=O)c2ccc(C)cc2)nc2ccccc21 | 6.35%
COc1cc(-c2nnc(COC(=O)c3ccc(C)o3)o2)cc(OC)c1OC | 7.46%
CCOC(=O)c1c(C)n(C)c2ccc(OCC(O)CN3CCCCCC3)cc12.Cl (stereo not drawn) | -18.4%
O=C1NC(=O)C(CCc2ccncc2)(CCc2ccncc2)C(=O)N1C1CCCCC1 | -75.3%
CCOC(=O)c1c(NC(=O)c2cccs2)sc(C(=O)N2CCOCC2)c1C | -55.5%
CCc1nn(CC(=O)NCCCN2CCN(C)CC2)c(=O)c2cc3sc(C)cc3n12 | 14.8%
COCCn1c(-c2cccs2)csc1=Nc1cccnc1 | -15.3%
CCOc1ccccc1N1CCN(CC(=O)Nc2ccccc2C(=O)NC2CC2)CC1 | -70.2%
Cc1ccc(S(=O)(=O)c2cc3c(=O)n4ccccc4nc3n(CC3CCCO3)c2=N)cc1C (stereo not drawn) | -50.8%
Cc1ccc(S(=O)(=O)N2CCC(C(=O)NCCc3ccccc3)CC2)cc1 | -0.42%
CC(C)Cn1c(C(C)C)nc([N+](=O)[O-])c1Sc1ccc(Cl)cn1 | -6.57%
Cn1cc(CN2CCCC(C(=O)c3nccn3C)C2)c(-c2cccc(Cl)c2)n1 (stereo not drawn) | -31.1%
COc1ccc(NC(=O)c2cccc(F)c2)cc1Cl | 1.72%
Cc1ccc(Oc2ccccc2/C=C2\SC(=O)N(C)C2=O)cc1 | 4.1%
Cc1ccc(C)c(OCc2cc(C(=O)N3CCN(c4cnccn4)CC3)no2)c1 | -81.7%
Cc1cccc(C(=O)N2CCC(n3nnc4cc(F)ccc43)CC2)c1 | -34.8%
CN(Cc1cccc2cnccc12)C(=O)CCc1nnc(CCc2ccccc2)o1 | -44.7%
COc1ccccc1/C=C(/NC(=O)c1ccccc1)C(=O)NCCN1CCOCC1 | 15.5%
Cc1cccc(C(=O)NC2CCN(CC(=O)NCc3ccccc3F)CC2)c1 | -33.2%
CCN(CC)CCCn1c(=S)[nH]c2ncccc2c1=O | -15.9%
COc1ccc(C(=O)O)cc1S(=O)(=O)NCc1cccnc1 | 19.4%
